From PubChem BioAssay
Only some compounds are listed: those with a hit (about 1.3% of all), similar ones and a draw of the others.
EPAC2 agonist: EPAC2 (human) agonism; Q8WZA2; EPAC2 activation, biochemical qHTS; response scale: 100% = 6.5 mM cAMP response; Potency, µM (titrated, usually from 154 µM), without a hit: at the top dose activation, usual class: activators; 0.079% of 360,000 active; AID 720711; also: nearly all actives have a fitted effect of over 50% in size
Target sequence (Q8WZA2 whole entry, looked up): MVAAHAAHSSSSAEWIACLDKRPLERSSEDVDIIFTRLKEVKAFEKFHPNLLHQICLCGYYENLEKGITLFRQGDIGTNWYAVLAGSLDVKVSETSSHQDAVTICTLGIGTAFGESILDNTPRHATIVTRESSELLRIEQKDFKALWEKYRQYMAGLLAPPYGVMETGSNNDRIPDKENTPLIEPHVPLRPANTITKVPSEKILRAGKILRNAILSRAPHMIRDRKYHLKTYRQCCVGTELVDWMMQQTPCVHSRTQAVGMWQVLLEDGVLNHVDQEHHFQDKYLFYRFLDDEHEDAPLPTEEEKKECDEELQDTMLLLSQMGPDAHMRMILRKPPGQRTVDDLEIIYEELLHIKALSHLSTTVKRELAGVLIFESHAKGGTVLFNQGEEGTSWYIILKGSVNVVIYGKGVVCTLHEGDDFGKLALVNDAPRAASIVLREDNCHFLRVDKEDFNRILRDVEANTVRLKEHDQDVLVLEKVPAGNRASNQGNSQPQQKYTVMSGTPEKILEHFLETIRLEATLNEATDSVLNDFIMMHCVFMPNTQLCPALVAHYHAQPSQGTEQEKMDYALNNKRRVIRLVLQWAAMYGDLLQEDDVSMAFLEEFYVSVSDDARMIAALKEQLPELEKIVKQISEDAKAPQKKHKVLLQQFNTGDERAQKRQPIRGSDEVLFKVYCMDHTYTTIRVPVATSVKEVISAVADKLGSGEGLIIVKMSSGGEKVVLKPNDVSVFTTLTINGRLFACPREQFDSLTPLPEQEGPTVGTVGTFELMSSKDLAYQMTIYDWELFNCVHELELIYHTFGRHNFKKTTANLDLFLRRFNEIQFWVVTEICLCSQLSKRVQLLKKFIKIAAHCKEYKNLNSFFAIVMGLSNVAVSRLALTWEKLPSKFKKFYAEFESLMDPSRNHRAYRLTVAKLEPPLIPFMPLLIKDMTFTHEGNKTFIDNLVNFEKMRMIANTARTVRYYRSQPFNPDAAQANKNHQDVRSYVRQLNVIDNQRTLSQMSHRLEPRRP
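Nucleotide exchange monitored as fluorescence drop when BODIPY-GDP leaves Rap1B. Reaction: 100 nM EPAC2, 250 nM RAP1B-BODIPY-GDP, 50 uM GDP, room temperature, kinetic read over 30 min. Activity expressed relative to 6.5 mM cAMP.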
EPAC1 ag: activates human EPAC1 exchange factor; 0.073% of 360,000 active; EPAC1 agonist qHTS, biochemical assay; response scale: 100% = response to 6.5 mM cAMP; Potency, µM (doses to about 154 µM), for inactives: top-dose activation, actives largely listed as activators; O95398; also: nearly all actives have a fitted effect of over 60% in size
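Normalized to 6.5 mM cAMP, activity reflects EPAC1-catalysed release of BODIPY-GDP from Rap1B, followed kinetically over 30 min at 480 nm excitation, 540 nm emission. Reaction contained 100 nM EPAC1, 250 nM Rap1B-BODIPY-GDP, 50 uM GDP.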
EPAC2 antagonist: blocks human EPAC2 exchange factor | Q8WZA2 | AID 720708 | EPAC2 GEF exchange of Rap1B-BODIPY-GDP, fluorescence | Potency, µM (series often up to 114 µM), for the others: top-dose activity, negative = inhibition, most hits filed as inhibitors | 0.18% of 360,000 active; also: % is scaled to controls: 0 for no effect and ±100 for the full control effect; nearly all actives have a fitted effect of over 45% in size
BRCA1 expr up: activators of BRCA1 expression. MCF7-BRCA1-FFLuc reporter, luminescence, 48 h; response scale: scaled: vehicle 0%, 10 µM genistein 100%. 1.1% of 380,000 active. AID 624202. Potency, µM (highest dose often 46.1 µM), inactives show at the top dose activation, hits mostly activators; also: nearly all actives have a fitted effect of over 80% in size
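First, MCF7-BRCA1-FFLuc cells (2000/well) attach for 2 h; next, compounds are pin-added and incubated 48 h at 37 °C; finally, luciferase reagent is added and luminescence read after 15 min.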
RGS4 inh: blocks human RGS4-accelerated GTP hydrolysis; P49798; Transcreener GDP fluorescence polarization, RGS4-accelerated GTP hydrolysis; Potency, µM (highest dose often 114 µM), without a hit: at the top dose activity change, negative = inhibition, usual class: inhibitors; 0.039% of 390,000 active; also: % is scaled to controls: 0 for no effect and ±100 for the full control effect; nearly all actives have a fitted effect of over 75% in size
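MLSMR compounds (23 nl, pin-transferred) preincubated 10 min at room temperature with a 500nM (2x) first reagent, then RGS4 at 900nM (2x) plus Transcreener GDP mix added; fluorescence polarization (620/688 nm) read before and after 90 min at 30 °C.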
EPAC1 antag: blocks human EPAC1 exchange factor | Potency, µM (series often up to 115 µM), for the others: at the highest dose activity change, negative = inhibition, hits mostly inhibitors | O95398 | 0.14% of 360,000 active | EPAC1 GEF assay, Rap1b-BODIPY-GDP exchange fluorescence | AID 720709;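 also: plate controls were vehicle for no effect and positive control for full effect; nearly all actives have a fitted effect of over 50% in size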
* = called active by the depositor; ? = inconclusive; / = no result shown; ! = not confirmed by another sample; [ ] = another dose, or the depositor's remark. Calls follow the shape of the dose curve; as a rule, active = well fitted curve in the direction sought with a large enough effect; inconclusive = small, poorly fitted or top-dose-only effect, or another doubt; inactive = no such curve, though single readings can be large; an effect the other way counts as inactive or inconclusive. Potency is read from the fitted curve at half-maximal effect.

SMILES	EPAC2 agonist	EPAC1 ag	EPAC2 antagonist	BRCA1 expr up	RGS4 inh	EPAC1 antag
Nc1c(C(=O)N2CCCCC2)sc2nc3c(cc12)CCCC3	4.4%	2.6%	-8.6%	5.62µM*	-43.7%	-8.5%
Cn1c(O)c(N=NC(=O)c2ccccc2O)c2ccccc21	3.0%	2.2%	-16.3%	43.3%	?	31.6µM*
CSc1ccc(CN2CCC(C)(Oc3cnc(Cl)c4ccccc34)C2)cc1 (configuration not stated)	7.9%	8.1%	9.6%	3.7%	/	-18.5%
CC(NC(=O)c1cc(COc2ccc(-n3cncn3)cc2)on1)c1ccc(F)cc1 (configuration not stated)	16.6%	-0.7%	-5.8%	12.6µM*	/	9.8%
CCC(O)(CC)C(=O)N(Nc1ccc(C)cc1)c1ccc(C)cc1	12.2%	1.9%	-8.1%	-3.2%	3.8%	-11.4%
Cc1ccccc1CNC(=O)c1ccc2c(c1)c(C)c(C)n2C	/	/	/	/	-10.4%	/
Cc1ccccc1OCC(O)Cn1nnc2ccccc21 (configuration not stated)	-5.3%	-2.1%	3.6%	12.6µM*	-30.2%	16.3%
CC(=O)c1ccc(N2CCN(S(=O)(=O)c3cc(-c4cc(C)no4)ccc3C(C)C)CC2)cc1	5.6%	13.3%	3.8%	-34.1%	5.3%[56.9 µM]	10.2%
CCOC(=O)c1ccc(N/C=C/C(=O)c2ccccc2)cc1	3.9%	13.3%	-5.1%	12.6µM*	-3.1%	-18.1%
COc1ccc(CCNC(=O)c2ccc(Cl)cc2)cc1	3.9%	2.2%	17.4%	16.3%	-15.0%	11.3%
O=C(O)CCc1ccc(-c2ccc(Br)cc2)n1-c1ccc(O)cc1	-8.1%	-1.4%	50.1µM*	-10.2%	-33.9%	-16.1%
O=C(c1ccccc1)c1ccc2ccccc2c1	17.8%	11.9%	?	56.0%	4.8%	5.8%
CC(=O)Nc1ccc(C=NNc2ccc([N+](=O)[O-])cc2S(=O)(=O)Nc2ccccc2C(=O)O)cc1	0.1%	-2.0%	?	-10.3%	-13.9%	?
c1ccc(N2CCN(c3nc4cc5c(cc4s3)OCO5)CC2)cc1	5.0%	1.5%	8.4%	3.98µM*!	-52.5%	1.2%
CCCN(C(=O)c1ccc(N2CCCC2=O)cc1)c1c(N)n(Cc2ccccc2)c(=O)[nH]c1=O	-0.1%	3.9%	-4.1%	-7.8%	-24.4%	7.7%
Cc1ccc(-n2nc(-c3ccccc3)cc2Nc2ccccc2N)cc1	9.1%	12.2%	-1.8%	-4.6%	?	-6.2%
CC(=O)NC(=S)Nc1sc2c(c1C(N)=O)CCC(C)C2 (configuration not stated)	6.3%	6.8%	-6.7%	4.47µM*	-26.2%	-11.9%
COc1cccc(COc2ccc3c(C)cc(=O)oc3c2)c1	10.3%	-3.7%	0.1%	2.82µM*	3.9%	-10.4%
CC1CCc2c(sc(NC(=O)c3ccccc3C(=O)O)c2C#N)C1 (configuration not stated)	16.3%	5.3%	1.3%	25.3%	25.8%	8.2%
O=C(O)c1cc(S(=O)(=O)N2CCOCC2)ccc1N1CCCCC1	10.9%	7.0%	4.6%	0.0%	19.6%	?
COc1cc(-c2c(-c3cc(OC)c(OC)c(OC)c3)noc2C)ccc1F	16.8%	8.5%	-17.8%	-67.0%	-6.3%	-11.2%
O=C(CN1CCCCC1)Nc1cc(Cl)ccc1Oc1ccccc1	1.8%	1.2%	28.2µM*	-27.9%	-36.9%	-4.9%
CN(C)c1cccc(C(=O)Nc2ccc(N3CCOCC3)cc2)c1	-0.8%	4.7%	9.6%	11.2µM*	-22.4%	16.6%
COc1ccccc1N1CCN(C(=S)Nc2ccc3nc(N4CCOCC4)cc(C)c3c2)CC1	7.7%	18.2%	-10.8%	-56.3%	-14.9%	-16.8%
CCOC(=O)c1cnc(SCc2ccccc2)nc1N	21.4%	17.7%	-5.7%	2.24µM*	-1.8%	-12.2%
CC1(Cc2ccc(Cl)cc2)C(=O)Nc2ccc(-c3cccnc3)cc21 (configuration not stated)	11.7%	-2.1%	50.1µM*	-23.4%	/	-6.6%
